# Assay outcomes from PubChem.
# Cycloheximide cs: counter-screen for Shiga toxin inhibitors: cycloheximide protein synthesis inhibition; cell reporter, cycloheximide protein synthesis inhibition counterscreen; max response, %; 300,000 tested, 12% active; in the data active = max response mostly above about 13%, no sharp cut-off; inactive = mostly below about 14%; note: read at 38.3 µM for the half of the compounds with a filed dose; 0% is about no effect
# Sm TGR block: inhibitors of Schistosoma mansoni thioredoxin glutathione reductase; Q962Y6; purified TGR, DTNB reduction, TNB absorbance 405 nm; Potency, µM (series often up to 114 µM), for inactives: at the top dose activity change, negative = inhibition, actives largely listed as inhibitors; 360,000 tested, 3% active; AID 485364; note: potency is the fitted concentration of half-maximal effect; % is set by controls: 0 for no effect and ±100 for the full control effect; nearly all actives have a fitted effect of over 60% in size
#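 First, TGR (20 nM dispensed) and NADPH were mixed with compound. Second, a 15 min room-temperature incubation followed. Third, further NADPH and then DTNB were added to start the reaction. Finally, TNB absorbance was monitored kinetically.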
# TbPYK inhibitor: inhibitors of Trypanosoma brucei pyruvate kinase; 410,000 tested, 0.12% active; Potency, µM (doses to about 76.8 µM), inactives show at the highest dose activity, negative = inhibition, most hits filed as inhibitors; TbPYK enzyme, Kinase-Glo Plus ATP luminescence, 45 min; note: potency is the fitted concentration of half-maximal effect; % is set by controls: 0 for no effect and ±100 for the full control effect; nearly all actives have a fitted effect of over 50% in size
#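 Glycolytic pyruvate kinase of T. brucei was incubated with substrate, test compound and 130 uM ADP for 45 minutes at room temperature. Luminescent Kinase-Glo Plus signal was measured after 10 minutes.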
# Giardia FBPA inh: blocks Giardia fructose-bisphosphate aldolase activity; A8B2U2; purified Giardia FBPA; Potency, µM (top dose mostly 59.6 µM), inactives show at the highest dose activity, negative = inhibition, most hits filed as inhibitors; 290,000 tested, 0.71% active; note: potency is the fitted concentration of half-maximal effect; % is set by controls: 0 for no effect and ±100 for the full control effect; nearly all actives have a fitted effect of over 55% in size
#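 Giardia FBPA (40 nM reagent) was preincubated 10 min at RT with compound (up to 57.5 uM final), then substrate plus GAPDH/TPI/NAD/arsenate coupling system with diaphorase/resazurin was added; resorufin fluorescence (525/598 nm) was read after 20 min.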
# LmPK inhibitor: inhibitors of Leishmania mexicana pyruvate kinase. Q27686. purified LmPK, Kinase-Glo ATP luminescence, 1 h. Potency, µM (top dose mostly 57.5 µM), without a hit: top-dose activity change, negative = inhibition, most hits filed as inhibitors. 290,000 tested, 0.37% active. AID 1721; note: potency is the fitted concentration of half-maximal effect; % is set by controls: 0 for no effect and ±100 for the full control effect
# Target sequence (Q27686 whole entry, looked up): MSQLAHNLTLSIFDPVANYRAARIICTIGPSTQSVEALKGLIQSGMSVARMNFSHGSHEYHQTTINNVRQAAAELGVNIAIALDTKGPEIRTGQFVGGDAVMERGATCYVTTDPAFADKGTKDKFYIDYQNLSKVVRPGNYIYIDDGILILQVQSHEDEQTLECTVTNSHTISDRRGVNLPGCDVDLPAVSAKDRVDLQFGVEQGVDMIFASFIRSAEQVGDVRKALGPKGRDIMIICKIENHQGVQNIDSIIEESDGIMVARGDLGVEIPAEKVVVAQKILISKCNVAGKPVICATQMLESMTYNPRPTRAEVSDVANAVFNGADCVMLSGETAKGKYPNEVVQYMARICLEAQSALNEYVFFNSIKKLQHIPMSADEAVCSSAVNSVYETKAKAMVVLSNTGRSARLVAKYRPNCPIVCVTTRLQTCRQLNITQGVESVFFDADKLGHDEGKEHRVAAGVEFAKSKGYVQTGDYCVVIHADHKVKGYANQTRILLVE
#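 Screened at intermediate enzyme activity to detect both inhibitors and activators: LmPK at 0.1 nM, with a 0.5 nM enzyme column as activation reference. PEP 0.5 mM, ADP 0.1 mM; ATP detected by luminescence after 1 h.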
# Shiga toxin inh: inhibitors of Shiga toxin in Vero cells; Vero cells, Shiga toxin protein synthesis inhibition reporter; inhibition, % at 38.7 µM; 290,000 tested, 9.2% active; AID 2315; in the data active = inhibition mostly above about 28%, no sharp cut-off; inactive = mostly below about 43%; note: 0% is about no effect
# * = called active by the depositor; ? = inconclusive; . = no result shown; + = active, no number; [ ] = dose if it differs, or a comment. The entries come from a sample that favours hits as a whole. Unless noted, calls come from the whole dose curve; as a rule, active = well fitted curve in the direction sought with a large enough effect; inconclusive = small, poorly fitted or top-dose-only effect, or another doubt; inactive = no such curve, though single readings can be large; an effect the other way counts as inactive or inconclusive.
SMILES,Cycloheximide cs,Sm TGR block,TbPYK inhibitor,Giardia FBPA inh,LmPK inhibitor,Shiga toxin inh
CCNc1nnc(SCC(=O)NC2CCCCCC2)s1,.,-0.4%,7.4%,.,.,.
CC(=O)Nc1ccc(NCC(=O)c2ccccc2)cc1,-1.9,0.4%,1.7%,-24.0%,-0.9%,24.3
O=C(c1cc(C(F)(F)F)cc(C(F)(F)F)c1)N1CCC[C@@]2(CCN(Cc3ccccc3)C2)C1,.,.,0.5%,9.0%,.,.
Cc1cc(-c2cn3ccccc3n2)c(C)n1-c1ccccc1,48.1*,1.1%,2.0%,-16.0%,-11.9%,64.3*
C/C(=N\Nc1nncc2ccccc12)c1ccc(O)cc1,28.0*,-9.5%,-0.2%,-10.5%,-5.2%,53.9*
N#Cc1c(N)n(-c2ccc(N)cc2)c2nc3ccccc3nc12,-1.3,4.2%,-2.3%,-14.5%,-0.9%,-6.9
CCNC(=O)C1(C)CCN(C(=O)c2cccnc2SC)C1 (configuration not stated),.,.,1.8%,.,.,.
COc1ccc(C(=O)c2oc3ccccc3c2N)cc1,93.0*,-6.4%,1.6%,-4.1%,0.1%,+
Cc1ccc2cc(CN(Cc3ccccc3)Cc3nnnn3C3CCCC3)c(=O)[nH]c2c1,2.7,-10.7%,-2.6%,1.2%,4.1%,21.5
Cc1onc(-c2ccc(Br)cc2)c1C(=O)Nc1ccc(Br)cc1F,.,-8.7%,0.1%,.,.,.
O=C(Nc1ccc(Br)cc1)c1cccc(N2C(=O)C3C4C=CC(C4)C3C2=O)c1 (configuration not stated),10.4,-14.4%,-1.8%,1.4%,-0.8%,20.1
CC1=C(C(=O)OC2CCCC2)C(c2c(F)cccc2Cl)CC(=O)N1 (configuration not stated),.,-1.6%,-3.2%,.,.,.
Cc1ccc(NC(=O)CSc2ncc3c(n2)-c2ccccc2N(Cc2cccc(F)c2)S3(=O)=O)cc1F,.,-0.1%,1.6%,.,.,.
Cc1nc([N+](=O)[O-])c(Br)n1CC(=O)c1cccc([N+](=O)[O-])c1,7.9,2µM*,-6.1%,-2.1%,-2.2%[11.5 µM],-11.9
COc1cccc(-c2cc(C(F)(F)F)nc(NCCc3ccccc3)n2)c1,.,6.9%,0.4%,.,.,.
Cc1nc2c(-c3ccccc3)c(C)[nH]n2c(=O)c1Cc1ccc(C(C)C)cc1,.,2.0%,-5.0%,.,.,.
O=C(NC[C@@H](O)CO)c1c(I)c(C(=O)NC[C@@H](O)CO)c(I)c(N(CCO)C(=O)CO)c1I,.,.,0.0%[33.2 µM],-2.3%[21.7 µM],.,.
CCOC(=O)CNC(=O)N(C)[C@H]1C[C@H]2c3[nH]c4ccccc4c3CCN2C(=O)[C@H]1[C@H](C)O,.,.,0.3%,.,.,.
Cc1ccc(-c2cc(C(=O)NCc3ccccn3)no2)cc1,45.0*,-4.0%,-0.3%,-0.5%,0.9%,84.6*
COc1ccc(-c2csc(-n3cccn3)n2)cc1,62.4*,-15.1%,12.4%,0.2%,-0.5%,66.3*
Cc1ccc(C)n1Cc1ccccc1Cl,-1.7,?,-0.1%,4.7%,0.2%,-9.0
COCCn1c(C(=O)N2CCCC2)cc2c1C[C@H]1CN(C(=O)c3ccccc3)[C@@](Cc3ccc(OC)cc3)(C(=O)OC)[C@@H]21,.,.,.,0.0%,.,.
Cc1ccc(CNC(=O)CN2C(=O)CCc3cc(S(=O)(=O)N4CCCCC4)ccc32)cc1,.,3.8%,-14.2%,.,.,.
CC(OC(=O)c1cccc(S(=O)(=O)N2CCCC2)c1)C(=O)NC1CCCCC1C (configuration not stated),.,-16.8%,-6.9%,.,.,.
C/C(=N\NC(=O)CNC(=O)c1ccco1)c1ccc(Br)cc1,-1.8,-6.6%,-4.0%,.,-3.1%,2.6
SMILES,Cycloheximide cs,Sm TGR block,TbPYK inhibitor,Giardia FBPA inh,LmPK inhibitor,Shiga toxin inh
O=[N+]([O-])c1ncccc1OCc1ccc(-c2ccccc2)cc1,18.7*,29.3%,0.8%,2.3%,0.0%,40.8
CC(=O)c1c(C)[nH]c(C(=O)Nc2nc(-c3ccccc3)c(C)s2)c1C,22.9*,-5.8%,-1.6%,0.7%,4.8%,15.1
CNC(=O)c1sc(-c2ccc(Cl)cc2)nc1C,52.8*,0.2%,-6.3%,-0.2%,-0.6%,112.2*
O=C(COc1cccc(Oc2ccccc2)c1)Nc1ncccn1,13.8*,0.5%,-8.1%,14.9%,-1.2%,29.3*
COc1ncccc1-c1nnn(-c2ccc(C)cc2)n1,48.5*,-17.7%,-10.9%,3.3%,-25.2%,131.4*
CCOC(=O)C(N)CSC1CC(=O)N(c2ccc(OCC)cc2)C1=O (configuration not stated),-1.3,44.7µM*,3.3%,?,0.5%,-3.8
Cc1ccc(-c2cc(C(=O)N/N=C/c3ccc(F)cc3)n[nH]2)o1,10.2,1.4%,-4.6%,5.7%,4.9%,-5.9
O=C(N=C1SCC(=O)N1c1ccccc1)c1ccco1,31.1*,1.2%,0.1%,1.8%,-4.2%,47.2
CN1C/C(=C/c2ccsc2)C(=O)/C(=C/c2ccsc2)C1,63.4*,?,-2.8%,-29.8%,1.4%,14.0
COc1ccc(CCNc2oc(COc3ccccc3F)nc2C#N)cc1,15.5*,-16.5%,0.0%,-4.8%,-0.7%,29.7
CCN(CC)Cc1c(O)ccc2c1O/C(=C\C=C\c1ccccc1)C2=O,16.4*,?,0.8%,-3.3%,2.4%,105.8*
CCc1nn(CC(=O)Nc2ccc(C)cc2C)c(=O)c2cc3sccc3n12,.,2.9%,-2.2%,.,.,.
Cc1csc(NC(=O)c2ccc(Cl)nc2)n1,46.6*,-4.1%,1.1%,-7.6%,-2.2%,56.6*
Cc1ccc(NC(=O)Cc2coc3c(C)c(C)ccc23)cc1Cl,.,2.4%,-0.1%,.,.,.
O=C(Nc1ccc(N2CCOCC2)nc1)c1cccs1,38.4*,-0.2%,-11.8%,-1.0%,-3.5%,57.2*
CNCc1ccccc1OCC(=O)Nc1ccccc1,35.4*,-18.7%,-27.0%,-0.2%,-5.8%,74.0*
Cc1ccc(-c2cc(C(=O)Nc3ccccn3)c3ccccc3n2)o1,1.7,17.8µM*,-33.1%,-24.9%,-4.3%,-7.4
OC(CN1CCN(c2ccccc2F)CC1)c1ccc(F)cc1 (configuration not stated),9.9*,16.2%,3.8%,-6.3%,3.7%,12.0
COc1ccc2[nH]c(=O)c(CN(Cc3ccc(C)cc3)Cc3nnnn3CC3CCCO3)cc2c1 (configuration not stated),40.3*,?,-1.3%,?,7.4%,40.1*
COc1cc(Br)c(C[N+]2(CCOCCC3CCC4CC3C4(C)C)CCOCC2)cc1OC (configuration not stated),.,.,0.0%,.,.,.
Cn1c(CO)cnc1SCC(=O)c1ccc(F)cc1,23.7*,3.7%,0.5%,-9.5%,-1.7%,75.0*
O=C(CSc1ccc2ccccc2n1)N/N=C/c1ccc(O)cc1,11.4*,-16.7%,1.3%,-2.8%,6.9%,11.5
C[C@@H]1CN([C@H](C)CO)C(=O)CCCn2nncc2CO[C@@H]1CN(C)C(=O)Nc1ccnc(N2CCOCC2)c1,.,.,-0.4%,.,.,.
